Inconclusive results are not listed. Activity calls are given as the source filed them. The call rests on the fitted dose curve; in most records, active means well fitted inhibition curve with a large enough effect; inconclusive means small, poorly fitted or top-dose-only effect; inactive means flat fitted curve, though single readings scatter.
molecular target: Dual specificity tyrosine-phosphorylation-regulated kinase 1A (Homo sapiens) (UniProt Q13627); test: Confirmation Assay for Inhibitors of Dyrk1a (Kinase-Glo Assay): KU probe; details: Kinase-Glo ATP luminescence; series mostly up to 76.9 µM
Method in brief: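 5 nM Dyrk1A, 8 uM Dyrktide, 2 uM ATP, 25 mM Tris pH 7.5, 10 mM MgCl2; 2 h RT. Readout: Kinase-Glo Plus luminescence of remaining ATP. Harmine/no-enzyme as positive control, DMSO negative.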

Structure (SMILES)	Potency
COc1ccc(CNc2ccnc(-c3c(C)noc3C)n2)cc1	inactive
COc1ccc(-c2ccnc(NCc3ccc(Cl)cc3)n2)cc1	1840 nM (active)
Clc1ccc(CNc2ccnc(-c3ccc4c(c3)OCO4)n2)cc1	inactive
c1cncc(CNc2ccnc(-c3ccc4ccccc4c3)n2)c1	14600 nM (active)
c1cncc(CNc2nccc(-c3ccc4[nH]ncc4c3)n2)c1	146 nM (active)
Clc1ccc(CNc2ccnc(-c3ccc4c(c3)OCO4)n2)cc1Cl	inactive
Cc1ccc(CNc2ccnc(-c3ccc4c(c3)OCO4)n2)cc1	inactive
COc1ccc(-c2nccc(NCc3ccccc3)n2)cc1	inactive
N#Cc1cccc(-c2ncccn2)c1	inactive
COc1cccc(-c2ccnc(NCc3ccc(Cl)c(Cl)c3)n2)c1	5820 nM (active)
c1nc(NCC2CC2)c2cc(-c3ccc4c(c3)OCO4)ccc2n1	41.2 nM (active)
c1nc(NCCc2cnc[nH]2)c2cc(-c3ccc4c(c3)OCO4)ccc2n1	328 nM (active)
Clc1ccc(CNc2nccc(-c3ccc4[nH]ncc4c3)n2)cc1Cl	328 nM (active)
Clc1cc(Cl)cc(CNc2ncncc2-c2ccc3c(c2)OCO3)c1	2600 nM (active)
FC(F)(F)c1cc(Br)cc(Nc2nccc(-c3ccc4c(c3)OCO4)n2)c1	519 nM (active)
Cc1csc(CN(C)c2ncnc3ccc(-c4ccc5c(c4)OCO5)cc23)n1	23.2 nM (active)
c1nc(NCCC2CCCO2)c2cc(-c3ccc4c(c3)OCO4)ccc2n1 (stereo not drawn)	164 nM (active)
Clc1cc(CNc2ccnc(-c3ccc4c(c3)OCO4)n2)ccn1	23200 nM (active)
